E coli growth-1: E. coli growth inhibition, primary screen, OD600. Escherichia coli growth, 23 h; stronger effect = lower value. OD600 absorbance (concentration not given with the values). actives 0.21% (n = 330,000). AID 1053175, 2014;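 active = OD600 absorbance below the run mean of sample wells minus 3.6 SD, in any replicate, cut at about 0.56 in these data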
AddAB inh: growth inhibition of E. coli expressing H. pylori AddAB, primary screen, AddAB inhibitor project, absorbance. inhibition, % at 11.9 µM. actives 0.29% (n = 330,000); in the data active = inhibition above about 12%
phage Ecoli inh: growth loss of phage-infected E. coli, primary screen, RecBCD inhibitor project, absorbance, with phage, HTS | inhibition, % at 11.9 µM | actives 0.26% (n = 360,000); in the data active = inhibition above about 11%
E coli growth-2: E. coli V3065 growth inhibition, primary screen, counter-screen for AddAB inhibitor project, absorbance, OD600; AID 449728, 2010; actives 0.27% (n = 330,000); 18 h; inhibition, % at 11.9 µM;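 active = inhibition above the campaign's mean inhibition across all tested compounds plus 3 SD, cut at about 9.9% in these data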;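 also: uninfected addAB+ strain grown without phage in ampicillin broth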
Tat export inh: E. coli Tat export inhibitors, primary screen, MC4100, TorA-mCherry reporter, fluorescence, single point; actives 0.036% (n = 340,000); inhibition, % at 10 µM;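 active = mean replicate inhibition at least 50% and at least half of replicates individually reaching 50%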;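 also: exported cargo escapes ClpAP degradation while cytoplasmic cargo is degraded and loses fluorescence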
Hits are given with their value; . = inactive; / = no result shown. Only some compounds are listed: those with a hit (about 0.5% of all), similar ones and a draw of the others.

SMILES	E coli growth-1	AddAB inh	phage Ecoli inh	E coli growth-2	Tat export inh
O=C(CSc1ccc2nnc(-c3ccccn3)n2n1)Nc1ccc2c(c1)OCO2	.	97	.	78	.
S=C(NCc1ccc(Cl)cc1)Nc1ccncc1	0.515	.	.	.	.
Cc1nonc1C(=O)NN=Cc1ccc([N+](=O)[O-])o1	0.5	/	/	/	/
O=c1oc2cc(O)ccc2s1	/	.	.	10.0	.
c1ccc(Nc2nc(NCC3CCCO3)c3ccccc3n2)cc1 (stereo not drawn)	0.468	.	.	.	.
CCN1C(=O)C2C(c3ccc(-c4ccc5c(c4)OCO5)c(OC)c3)N[C@@](Cc3ccccc3)(C(=O)OC)C2C1=O (stereo partly drawn)	.	/	/	/	/
CCOC(=O)Nc1ccc(S(=O)(=O)Nc2onc(C)c2C)cc1	.	.	.	.	/
O=C(CCC(=O)Nc1ccc(Cl)cc1Cl)NN=Cc1ccc([N+](=O)[O-])o1	0.41	/	/	/	/
CCOC(=O)CC1c2ccccc2S(=O)(=O)N1Cc1cc(OC)c(OC)c(OC)c1 (stereo not drawn)	.	/	/	/	/
COc1ccc(C(=O)NC(=S)NNC(=O)c2ccccc2C)cc1	.	.	.	.	.
CCN1CC2C3C(=O)N(Cc4ccccc4)C(=O)C3[C@](C)(C1=O)N2C(=O)c1ccc(Br)cc1 (stereo partly drawn)	.	/	/	/	/
CCOc1ccc(NS(=O)(=O)c2ccc(C(=O)NNC(=O)c3ccccc3O)cc2)cc1	0.52	.	.	.	.
COC(C)(C)C(O)COc1c2ccoc2cc2oc(=O)ccc12 (stereo not drawn)	.	/	/	/	/
O=C1NCCCC1C(=O)N1CCCCC1 (stereo not drawn)	.	.	.	.	.
Fc1ccc(NC(=S)NC2CCN(Cc3ccccc3)CC2)cc1	.	.	.	.	.
Nc1ncc(N=Nc2cc(C(=O)O)ccc2Cl)s1	.	.	.	10.5	.
Cc1ccc(-c2nc3ccccc3c(=O)n2O)cc1	.	.	.	.	.
N=c1n(Cc2ccccc2)c2ccccc2n1CC(O)COc1ccc(Cl)cc1Cl (stereo not drawn)	0.5	/	.	/	.
O=C(Nc1cccc(Cl)c1)Nc1cccc(Cl)c1	.	.	.	.	.
C/C(CC(=O)Nc1cc(C)ccn1)=N\NC(=O)c1cccc(C)c1O	/	.	11	.	.
O=c1cc(-c2ccc(O)cc2)oc2c(C3OC(CO)C(O)C(O)C3O)c(O)cc(O)c12 (stereo not drawn)	.	/	/	/	/
O=C(CSc1nnc(-c2cccnc2)o1)Nc1ccc(F)cc1	/	/	.	/	/
O=[N+]([O-])c1ccc(C=NNC(=S)Nc2ccccc2C(F)(F)F)o1	0.49	/	/	/	/
O=C(CNc1ccccc1)NN=Cc1ccc([N+](=O)[O-])o1	0.49	/	/	/	/
CCn1cc(C(=O)O)c(=O)c2cnc(N3CCN(C(=S)NC(=O)c4ccc(Cl)cc4)CC3)nc21	0.43	.	/	.	/
SMILES	E coli growth-1	AddAB inh	phage Ecoli inh	E coli growth-2	Tat export inh
CCCCCCn1cc(C(=O)O)c(=O)c2cc(F)c(N3CCN(C)CC3)cc21	.	.	/	.	.
COc1ccc(C=Cc2nc(-c3ccccc3O)n(-c3ccccc3)n2)cc1	.	/	/	/	/
CCOc1ccc2[nH]c3c(NCCN(C)C)ncnc3c2c1	.	.	.	.	.
S=C(NCc1ccccc1)NCc1ccc(CNC(=S)NCc2ccccc2)cc1	.	.	.	.	.
CCOc1ccc2[nH]c3c(NCCC(C)C)ncnc3c2c1	0.5	/	.	/	.
CC(=O)OC1C=COC(C)C1OC(C)=O (stereo not drawn)	.	/	/	/	/
CCCCCCCCCCCCCCCC[N+](C)(C)CCN(Cc1ccc(OC)cc1)c1ncccn1	/	.	/	.	54
CCCCN(C)CCn1c(=S)[nH]c2ncccc2c1=O	.	.	.	.	51
COc1ccc(C2CC(=O)C=C(c3cccc(Cl)c3O)C2)cc1OC (stereo not drawn)	.	/	/	/	/
CC(C=NN1C(=O)CSC1=S)=Cc1ccccc1	.	/	/	/	/
O=C(NCc1ccccc1)c1cc(S(=O)(=O)N2CCCCC2)ccc1N1CCOCC1	0.44	.	.	.	.
COc1ccc2nc(NC(=O)c3ccc([N+](=O)[O-])o3)sc2c1	0.484	.	.	.	.
C=CCNc1ncnc2c1[nH]c1ccccc12	0.5	.	.	.	.
CC1(C)CC(=O)C(C=Nc2ccc(O)cc2)=C(O)C1	.	.	.	.	.
CC(=O)NNC(=S)NC(=O)c1ccccc1	0.4	.	.	.	.
O=C(CCN1CCOCC1)c1ccccc1	.	.	.	.	.
CCN1C(=O)C2C(c3ccc(OC)cc3)N3C(=O)CN(CCOC)C(=O)[C@@]3(Cc3ccccc3)C2C1=O (stereo partly drawn)	.	/	/	/	/
Cc1ccc(SCC(Cc2ccccc2)N2CCC(C)CCC2=O)cc1 (stereo not drawn)	.	/	/	/	/
Cc1cc(C(C#N)c2ccc(Cl)cc2)c(Cl)cc1NC(=O)c1cc(I)cc(I)c1O (stereo not drawn)	/	.	.	11	.
CC(C)CC(C(=O)O)N1C(=O)C2C3CC(C2C1=O)C1C(c2ccccc2)c2sc(=O)[nH]c2SC31 (stereo not drawn)	0.51	.	.	.	.
CC(=O)OCc1c(COC(C)=O)[n+](=O)c2ccccc2n1[O-]	0.47	.	.	.	.
Cc1cc(C)nc(SCC(=O)Nc2ccc(N3CCOCC3)cc2)n1	.	.	.	.	.
C#CCOCCOCCOCCNc1nc(N2CCN(C(=O)Cn3cc(CCCN=C(N)N)nn3)CC2)nc(N2CCN(C(=O)C(CCCCN)n3cc(CCC(=O)O)nn3)CC2)n1 (stereo not drawn)	.	/	/	/	/
C[C@]12CCC3C(=CCc4cc(O)ccc43)C1CCC2=O (stereo partly drawn)	.	/	/	/	/
Cc1conc1NC(c1cccs1)c1ccc2cccnc2c1O (stereo not drawn)	/	13	/	13	/
SMILES	E coli growth-1	AddAB inh	phage Ecoli inh	E coli growth-2	Tat export inh
Cc1cccc(NC(=S)N/N=C/c2ccc([N+](=O)[O-])s2)c1	/	15	.	19	.
CN(C)C1CCN(Cc2cc(COCc3ccccc3)c3cccnc3c2O)C1 (stereo not drawn)	/	.	/	10	.
NC(=O)NN=Cc1ccc([N+](=O)[O-])o1	0.064	/	/	/	/
Cc1noc(NS(=O)(=O)c2ccc(NC(=O)CCn3c(=O)oc4ccccc43)cc2)c1C	.	.	.	10	.
Cc1ccc(S(=O)(=O)CC(=O)Nc2ncc([N+](=O)[O-])s2)cc1	.	.	.	.	.
N#CC(=Cc1c(N(Cc2ccccc2)Cc2ccccc2)nc2ccccn2c1=O)C(N)=O	.	/	/	/	/
COc1ccc(C2C=CCN(S(=O)(=O)c3ccc4ccccc4c3)C(C)C(=O)N2Cc2ccc(F)cc2)cc1 (stereo not drawn)	.	/	/	/	/
CCn1cc(C(=O)N2CCN(c3cccc(C)c3C)CC2)c(=O)c2ccc(C)nc21	0.42	.	.	.	.
CCCCNC(=S)Nc1ccc([N+](=O)[O-])cc1	0.52	.	.	.	.
OC(CNCC(c1ccc(Cl)cc1Cl)c1c[nH]c2ccccc12)c1ccccc1 (stereo not drawn)	0.45	.	.	.	.
CO[C@@]1(NC(=O)C2SC(=C(C(N)=O)C(=O)O)S2)C(=O)N2C(C(=O)O)=C(CSc3nnnn3C)CSC21 (stereo partly drawn)	0.061	/	/	/	/
